Measured values as given in PubChem BioAssay AID588590 (National Center for Advancing Translational Sciences (NCATS), 2011).
Screen size: about 390,000 compounds; about 4,000 (1%) were called active. Inconclusive results (about 7%) are left out. The sample holds actives, similar compounds and a random draw of the others, so the mix is not that of the screen. A number with no mark means an inactive call. Calls come from the whole dose curve; as a rule, active = well fitted inhibition curve with a large enough effect; inconclusive = small, poorly fitted or top-dose-only effect, or another doubt; inactive = no such curve, though single readings can be large or run the other way.

biological target: DNA polymerase iota (Homo sapiens) (UniProt Q9UNA4); assay: qHTS for Inhibitors of Polymerase Iota; conditions: Pol iota fluorescent replication assay, 10 min; series mostly up to 115 µM; activity, negative = inhibition: at the top concentration
Outline: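 Pol iota at 10 nM preincubated 15 min with compounds at room temperature; reaction started with fluorescent substrate, 50 nM final. Fluorescence read kinetically at 0 and 10 min; buffer-only wells as negative control.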
Potency is the fitted concentration of half-maximal effect.

DNA polymerase iota (Homo sapiens), sequence (Q9UNA4 whole entry, looked up): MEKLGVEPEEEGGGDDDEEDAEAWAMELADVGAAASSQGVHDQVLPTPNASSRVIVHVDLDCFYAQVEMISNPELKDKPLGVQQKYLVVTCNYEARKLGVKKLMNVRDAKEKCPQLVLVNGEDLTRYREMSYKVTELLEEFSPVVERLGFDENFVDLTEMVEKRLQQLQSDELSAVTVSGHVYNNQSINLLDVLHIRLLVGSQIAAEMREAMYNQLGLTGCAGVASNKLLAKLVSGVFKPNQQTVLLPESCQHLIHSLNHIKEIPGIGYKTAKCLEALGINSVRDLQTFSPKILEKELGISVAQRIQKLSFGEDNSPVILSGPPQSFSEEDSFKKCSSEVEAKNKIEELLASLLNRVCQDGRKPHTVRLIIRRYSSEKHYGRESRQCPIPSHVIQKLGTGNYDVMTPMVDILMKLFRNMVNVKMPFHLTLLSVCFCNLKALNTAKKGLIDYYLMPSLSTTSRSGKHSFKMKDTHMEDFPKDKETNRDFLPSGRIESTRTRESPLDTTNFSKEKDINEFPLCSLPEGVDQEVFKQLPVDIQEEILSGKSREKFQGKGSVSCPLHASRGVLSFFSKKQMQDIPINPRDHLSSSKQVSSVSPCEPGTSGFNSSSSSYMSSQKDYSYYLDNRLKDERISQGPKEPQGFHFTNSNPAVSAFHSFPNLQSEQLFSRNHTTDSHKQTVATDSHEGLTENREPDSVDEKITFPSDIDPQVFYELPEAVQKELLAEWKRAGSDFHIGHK

SMILES | Potency | activity, negative = inhibition [%]
O=C(CCNC(=O)c1ccccc1Cl)NN=Cc1ccco1 |  | 29.4
O=C(OCN1C(=O)c2ccccc2C1=O)/C(=C\c1ccco1)NC(=O)c1ccccc1 |  | -18.1
COC(=O)c1ccccc1NS(=O)(=O)c1ccc2c(c1)CCCN2C(C)=O |  | -5.29
Oc1c(CN2CCOCC2)ccc(CN2CCOCC2)c1O | 10 µM (active) | 
CCOC(=O)c1c(SCC(=O)Nc2cccc(C)c2C)nc(=O)[nH]c1C |  | -9.72
O=C1CCCC(O)=C1N=Nc1ccc2ncsc2c1 | 39.8 µM (active) | 
CC1CCC(N2CC(=O)N(CCC3=CCCCC3)C(c3ccc(F)cc3)C2=O)CC1 (centres undefined) |  | -7.19
COC(=O)c1ccc(COc2ccc(/C=C/C(=O)c3ccc(OC)c(CSCC(=O)O)c3)cc2OC)cc1 | 20 µM (active) | 
Cc1c(Cl)cccc1NC(=O)C1CCCN(C(=O)c2cnn(-c3ccccc3)c2-n2cccc2)C1 (centres undefined) |  | 27.3
O=c1/c(=C/c2ccc(CNS(=O)(=O)c3ccccc3)o2)sc2n1CCN=2 | 35.5 µM (active) | 
CCOc1ccccc1N(CC)C(=O)Nc1cn(C)c(=O)c2ccccc12 |  | 28.1
O=C(COC(=O)c1cccnc1Cl)NC(=O)NC1CCCCC1 |  | -3.55
CCOC(=O)c1ccc(NC(=O)CCS(=O)(=O)c2ccc(C)cc2)cc1 |  | 8.77
COc1ccc(Cc2nnc(NC(=O)Cc3cccs3)s2)cc1 | 4.47 µM (active) | 
COc1cccc(Cn2c(SCc3ccc(C(=O)N4CCCCC4)cc3)nc3ccncc32)c1 |  | 3.02
CC1(C)Cc2ccccc2-c2c[nH]c(=O)n21 |  | 35.5
CCc1ccc(CNC(=O)c2cc3c(=O)n(CC)c4ccccc4c3s2)cc1 |  | -4.94
O=C(COc1ccc([N+](=O)[O-])cc1)Nc1cccc(C(=O)Nc2ccccc2C(=O)O)c1 |  | 4.15
Cc1cc2occ(CC(=O)NNC(=O)c3ccccc3F)c2cc1C |  | 9.31
CCC(=O)N1CCc2cc(Br)cc(S(=O)(=O)CCC(=O)NCc3ccccc3OC)c21 |  | -18
CCc1ccc(NC(=O)c2sc3nc4c(cc3c2N)CN(CC)CC4)cc1 |  | 7.62
CNc1ccc(-c2nc(-c3ccco3)no2)cc1[N+](=O)[O-] |  | 13.5
Cc1ccc(C)c(NC(=S)NNC(=S)Nc2ccc(C(C)C)cc2)c1 |  | -14.7
O=C1/C(=C\c2ccc([N+](=O)[O-])cc2)CS(=O)(=O)C/C1=C/c1ccc([N+](=O)[O-])cc1 | 11.2 µM (active) | 
CCCS(=O)(=O)C(=C1Nc2ccccc2N1)S(=O)(=O)CCC |  | 2.05

SMILES | Potency | activity, negative = inhibition [%]
O=C(Cc1ccccc1)Nc1sc2c(c1C(=O)Nc1ccc(Br)cc1)CCC2 |  | 16.3
N#Cc1cccc(OC(=O)c2ccc3c(=O)n4c(nc3c2)CCC4)c1 | 20 µM (active) | 
CSc1cccc(NC(=O)CN2C(=O)CCc3cc(S(=O)(=O)N4CCCCC4)ccc32)c1 |  | -12.3
COc1cc(NC(=O)c2nc3ccccc3nc2C)cc(OC)c1OC |  | 33.3
Cc1ccc(N2CC(c3nnc(Cc4ccccc4Cl)o3)CC2=O)cc1 (centres undefined) |  | -8.99
CCOc1ccc(C(=O)COC(=O)c2ccc(-n3cnnn3)cc2)cc1 |  | 32.9
CCOC(=O)c1cccc(NC(=O)c2cc(S(=O)(=O)N3CCCC(C)C3)cn2C)c1 (centres undefined) |  | 3.29
Cn1c(=O)c2c(nc(SCC(=O)Nc3ccc(F)cc3)n2Cc2ccccc2)n(C)c1=O |  | 23.2
CCOC(=O)c1cccc(NC(=O)C(Cc2ccccc2)NS(=O)(=O)c2cccc3nsnc23)c1 (centres undefined) |  | 39.6
COc1ccccc1C(=O)OCc1cc(=O)n2nc(-c3cccs3)sc2n1 | 79.4 µM (active) | 
COc1ccccc1-c1cc2nc(C)c(CCC(=O)NC3CCCCC3)c(C)n2n1 |  | 14.6
COc1cccc(CNC(=O)CSc2c3c(nc4cc(Cl)ccc24)CCCC3)c1 |  | 25.5
CC(C)CC(NS(=O)(=O)c1ccc2c(c1)oc(=O)n2C)C(=O)NCc1ccccc1Cl (centres undefined) |  | -6.47
COc1ccc(CNC(=O)c2ccc(NC(=O)N3CC4CCCN4c4ccccc43)cc2)cc1 (centres undefined) |  | 29.1
COc1ccc(CCNC2=C(Cl)C(=O)N(Cc3ccccc3)C2=O)cc1OC |  | -22.1
Cc1ccc(C)c(NC(=O)C2Cc3ccccc3CN2C(=O)OCc2ccccc2)c1 (centres undefined) |  | -32.5
Fc1ccc(CSc2nc(NCc3ccccc3)c3ccccc3n2)cc1 |  | 2.18
Cc1sc2nc(CSCC(=O)Nc3c(Cl)cccc3Cl)[nH]c(=O)c2c1C |  | -1.49
CCN(C(=O)COC(=O)CCOc1cccc(C)c1)c1c(N)n(Cc2ccccc2)c(=O)[nH]c1=O |  | 22.8
CN(CCOc1ccccc1)C(=O)c1cc(COc2c(F)cccc2F)on1 |  | 18.1
CN1CCN(/N=C2/C(=O)Nc3ccc([N+](=O)[O-])cc32)CC1 |  | -5.18
COC(=O)c1ccc(NC(=O)c2cnn(-c3ccc(Cl)cc3)c2C2CCN(C(=O)OC(C)(C)C)CC2)cc1 | 89.1 µM (active) | 
COc1ccc(-c2nc(SCC(=O)N3CCOCC3)n[nH]2)cc1 |  | 9.38
CSc1nnc(SCc2nc3sc(C(=O)O)c(C)c3c(=O)[nH]2)s1 | 3.98 µM (active) | 
Cc1ccc(-n2c(=O)c3cccnc3n2CC(=O)Nc2ccccc2C(F)(F)F)cc1C |  | -0.67

SMILES | Potency | activity, negative = inhibition [%]
CN(C)/C=C1/Nc2ccccc2C1=O | 28.2 µM (active) | 
Cc1ccc(-c2nn3c(=O)cc(CN4CCN(C(=O)Nc5cccc(C(F)(F)F)c5)CC4)nc3s2)cc1 |  | 34.4
Cc1cc(C=O)c(C)n1-c1ccc(NC2CCCCC2)c([N+](=O)[O-])c1 |  | -6.87
O=[N+]([O-])c1ccc(N(CCO)Cc2ccccc2)c([N+](=O)[O-])c1 |  | 22.6
O=S(=O)(Nc1cccc2cccnc12)c1cccc2cccnc12 |  | 55.6
CCOc1ccc(C(=O)/C=C/c2cn(CC(O)CN3CCCCCC3)c3ccccc23)cc1 (centres undefined) |  | -23.7
O=C(O)c1ccc(/C=C2\SC(=S)N(NC(=O)c3ccc(Br)cc3)C2=O)cc1 | 22.4 µM (active) | 
CCc1ccc(N2CC(C(=O)NC3=NCCS3)CC2=O)cc1 (centres undefined) | 89.1 µM (active) | 
O=C(CSCc1cnn(-c2ccccc2)c1-n1cccc1)NCc1ccccc1Br |  | 20.1
O=C(O)c1cccnc1NC1CCCC1 | 89.1 µM (active) | 
COc1ccc(Cl)cc1S(=O)(=O)N1CCN(CC(=O)C(C)(C)C)CC1 |  | -2.4
CN1CCN(C(=O)c2ccc(NS(=O)(=O)c3ccccc3)cc2)CC1 |  | 20.4
CCc1nnc2c3ccccc3nc(N3CCN(c4ccc(C)cc4C)CC3)n12 |  | 37.9
CCOc1ccc(NC(=O)CSc2nnc3c(n2)[nH]c2ccc(S(=O)(=O)N4CCOCC4)cc23)cc1 |  | 10
Cc1ccc2nc(COc3cccc(NC(=O)c4cccc(Cl)c4)c3)cc(=O)n2c1 | 89.1 µM (active) | 
COc1ccc(CCn2c3c(c(=O)[nH]c2=S)CN(C(C)C)CN3)cc1OC |  | 32.6
O=C(N/N=C/c1cccc(OC(=O)c2ccc([N+](=O)[O-])cc2)c1)c1cccnc1 |  | 148
Cc1ccc(NC(=O)c2cc(S(=O)(=O)NCCC3=CCCCC3)ccc2F)cc1C |  | -3.59
Cc1ccc(Cn2c(CCCNC(=O)C3CCCCC3)nc3ccccc32)cc1 |  | 24.5
COc1ccc2c(c1)c(=O)c(S(=O)(=O)c1ccc(F)cc1)cn2CC(=O)Nc1ccc(C)cc1C |  | 25.1
Oc1ccc(-c2nc3ccc(Cl)cn3c2Nc2ccc3c(c2)OCO3)cc1 |  | -2.69
O=C1CCCN1C(=O)COc1ccc([N+](=O)[O-])cc1 |  | -4.78
O=C(NCCCO)C(=O)Nc1c2c(nn1-c1ccccc1)CSC2 |  | 10.5
O=C(CCc1nc(CN2CCN(S(=O)(=O)c3ccc(Br)cc3)CC2)no1)N1CCCCC1 |  | 10.5
CCOc1cc(-c2nnc(SCC(=O)NC3CCCCC3)nc2-c2ccc(OC)c(OCC)c2)ccc1OC |  | 26.3

SMILES | Potency | activity, negative = inhibition [%]
Cc1ccc(OCC(=O)NCCCNC(=O)c2cccnc2)cc1C |  | -14.2
OC[C@@H]1O[C@H](n2cnc3c(SCc4ccccc4)ncnc32)[C@H](O)[C@H]1O |  | 17.3
O=C(COc1ccc(-n2cnnn2)cc1)Nc1ccccc1Cl | 79.4 µM (active) | 
CCOc1ccccc1-c1cc(C(=O)N2CCOCC2)c2ccccc2n1 |  | 17.7
O=C1CCC[C@@H]2C[C@@]3(C[C@@H]4CCN1[C@H]24)Nc1ccccc1NC3=NCc1ccccc1 |  | 114
NNc1cccc(C=Cc2ccccc2)cc1=O | 25.1 µM (active) | 
CN(C)c1ccc(/C=N\Nc2ccc([N+](=O)[O-])cc2[N+](=O)[O-])cc1Cl |  | -14
Cc1[nH]c2ccccc2c1C(=O)C(=O)N(C)c1ccccc1 |  | 27.1
O=C(Nc1cccc(-c2nc3ccccc3o2)c1)c1cccc(Br)c1 |  | 7.05
CCC(=O)N1CCc2cc(Br)cc(S(=O)(=O)CCC(=O)NCCc3ccc(OC)c(OC)c3)c21 |  | 14.3
CCn1cc(C(=O)NCc2ccc(C)cc2)c(=O)c2cc(S(=O)(=O)N3CCc4ccccc4C3)ccc21 |  | 6.69
CCCN1CCN(CCCNC(=O)c2cnn(-c3ccc(C)cc3)c2-n2cccc2)CC1 |  | 15
COc1ccccc1OCC(=O)OCc1cc(-c2ccco2)on1 |  | -2.3
COc1cccc(NC(=O)c2ccc3nc(CCc4ccccc4)oc3c2)c1 |  | 0.161
COc1ccc(NC(=O)COc2ccc(C(=O)OCC(=O)N(C)C3CCS(=O)(=O)C3)cc2OC)cc1 (centres undefined) |  | 55.3
CC(C)NC(=O)C1CCC(Cn2c(=O)c3sccc3n(Cc3ccc(F)cc3)c2=O)CC1 (centres undefined) |  | -3.5
O=C(NCc1ccccc1)c1cc(-c2cccc(Cl)c2)on1 |  | -3.04
CCCc1cc(-c2n[nH]c(=S)n2CC)c2ccccc2n1 |  | 3.81
O=C(CCS(=O)(=O)c1ccc(Br)cc1)NCCc1ccc(Cl)cc1 |  | -25.8
O=c1[nH]n2c(=O)c3c([nH]c2c1N=Nc1ccccc1)CCC3 | 50.1 µM (active) | 
COC(=O)c1ccccc1NC(=O)c1ccc2c(=O)n3c(nc2c1)CCCCC3 |  | 17
Cc1c(CC(=O)N2CCN(C(=O)C3COc4ccccc4O3)CC2)c(=O)oc2c(O)c(O)ccc12 (centres undefined) | 3.16 µM (active) | 
CCOc1ccc(N=C2SC(C(=O)O)CC(=O)N2C)cc1 (centres undefined) |  | 16.4
CCOC(=O)c1scc(-c2ccc(C)cc2)c1S(=O)(=O)Nc1cc(C)ccc1C |  | -26.6
